Results as given in PubChem BioAssay AID1159580 (chemical genetic matrix, 2015).
In all, about 5,500 compounds went through this assay and about 2,000 (36%) were called active. Roughly 18% stayed inconclusive and do not appear here. Cut-off read from the data, not from the text of the source: active = normalized growth mostly below about 0.91 (no sharp cut-off); inconclusive = no clear call, values can overlap the other calls; inactive = mostly above about 0.92. The list shows a part of the results.

Assay: chemical genetic growth profiling, strain panel (AID 1159580);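 note: tested at 20 µM; growth read once vehicle control cultures reached saturation at 30 °C; 1 = growth at the plate median or of vehicle wells; lower values mean less growth of the strain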
Details: growth OD

Measured: normalized growth

O[N+]1=CC=CCC1=S.On1ccccc1=S.[Zn]
active: S. cerevisiae deletion strains, locus YJR043C, strain POL32, active compounds read low 0.0664 | S. cerevisiae deletion strains, locus YJR066W, strain TOR1, active compounds read low 0.00186 | S. cerevisiae deletion strains, locus YJR075W, strain HOC1, active compounds read low 0.0642 | S. cerevisiae deletion strains, locus YKL009W, strain mrt4, active compounds read low 0.071 | S. cerevisiae deletion strains, locus YKL068W, active compounds read low 0.0609 | S. cerevisiae deletion strains, locus YKL085W, strain MDH1 (second series), active compounds read low 0.0543 | S. cerevisiae deletion strains, locus YKL085W, strain MDH1, active compounds read low 0.0543 | S. cerevisiae deletion strains, locus YKL160W, strain elf1, active compounds read low 0.07 | S. cerevisiae deletion strains, locus YKR001C, strain vps1, active compounds read low 0.063 | S. cerevisiae deletion strains, locus YKR026C, strain gcn3, active compounds read low 0.0676 | S. cerevisiae deletion strains, locus YKR091W, strain srl3, active compounds read low 0.0611 | S. cerevisiae deletion strains, locus YLL001W, strain dnm1, active compounds read low 0.059 | S. cerevisiae deletion strains, locus YLL026W, active compounds read low 0.0586 | S. cerevisiae deletion strains, locus YLL041C, strain sdh2, active compounds read low 0.0589 | S. cerevisiae deletion strains, locus YLR027C, strain aat2, active compounds read low 0.0567 | S. cerevisiae deletion strains, locus YLR039C, strain RIC1, active compounds read low 0.101 | S. cerevisiae deletion strains, locus YLR058C, strain SHM2, active compounds read low 0.0528 | S. cerevisiae deletion strains, locus YLR102C, strain apc9, active compounds read low 0.0619 | S. cerevisiae deletion strains, locus YLR113W, strain HOG1, active compounds read low 0.14 | S. cerevisiae deletion strains, locus YLR221C, strain rsa3, active compounds read low 0.0633 | S. cerevisiae deletion strains, locus YLR258W, strain gsy2, active compounds read low 0.0677 | S. cerevisiae deletion strains, locus YLR262C, strain YPT6 (second series), active compounds read low 0.0872 | S. cerevisiae deletion strains, locus YLR262C, strain YPT6, active compounds read low 0.116 | S. cerevisiae deletion strains, locus YLR268W, strain sec22, active compounds read low 0.0675 | S. cerevisiae deletion strains, locus YLR320W, strain mms22, active compounds read low 0.0954 | S. cerevisiae deletion strains, locus YLR330W, strain CHS5, active compounds read low 0.0529 | S. cerevisiae deletion strains, locus YLR342W, strain FKS1 (second series), active compounds read low 0.0696 | S. cerevisiae deletion strains, locus YLR342W, strain FKS1, active compounds read low 0.0672 | S. cerevisiae deletion strains, locus YLR357W, strain rsc2, active compounds read low 0.128 | S. cerevisiae deletion strains, locus YLR370C, strain arc18, active compounds read low 0.0633 | S. cerevisiae deletion strains, locus YLR371W, strain rom2, active compounds read low 0.0617 | S. cerevisiae deletion strains, locus YLR384C, strain iki3, active compounds read low 0.0637 | S. cerevisiae deletion strains, locus YLR418C, strain cdc73, active compounds read low 0.0957 | S. cerevisiae deletion strains, locus YML016C, strain PPZ1, active compounds read low 0.0508 | S. cerevisiae deletion strains, locus YML032C, strain rad52, active compounds read low 0.0712 | S. cerevisiae deletion strains, locus YML120C, strain ndi1, active compounds read low 0.0615 | S. cerevisiae deletion strains, locus YML124C, strain tub3, active compounds read low 0.061 | S. cerevisiae deletion strains, locus YMR058W, strain fet3, active compounds read low 0.0596 | S. cerevisiae deletion strains, locus YMR078C, strain ctf18, active compounds read low 0.0748 | S. cerevisiae deletion strains, locus YMR125W, strain sto1, active compounds read low 0.0764 | S. cerevisiae deletion strains, locus YMR129W, active compounds read low 0.059 | S. cerevisiae deletion strains, locus YMR205C, strain PFK2, active compounds read low 0.0932 | S. cerevisiae deletion strains, locus YMR223W, strain ubp8, active compounds read low 0.0633 | S. cerevisiae deletion strains, locus YMR231W, strain pep5, active compounds read low 0.0701 | S. cerevisiae deletion strains, locus YMR263W, strain SAP30, active compounds read low 0.0599 | S. cerevisiae deletion strains, locus YMR307W, strain GAS1, active compounds read low 0.132 | S. cerevisiae deletion strains, locus YNL067W, strain RPL9B, active compounds read low 0.0487 | S. cerevisiae deletion strains, locus YNL071W, strain lat1, active compounds read low 0.0631 | S. cerevisiae deletion strains, locus YNL128W, strain TEP1, active compounds read low 0.0641 | S. cerevisiae deletion strains, locus YNL183C, strain NPR1, active compounds read low 0.00323 | S. cerevisiae deletion strains, locus YNL209W, strain ssb2, active compounds read low 0.0623 | S. cerevisiae deletion strains, locus YNL233W, strain BNI4, active compounds read low 0.0571 | S. cerevisiae deletion strains, locus YNL248C, strain rpa49, active compounds read low 0.0755 | S. cerevisiae deletion strains, locus YNL250W, strain rad50, active compounds read low 0.0654 | S. cerevisiae deletion strains, locus YNL271C, strain bni1, active compounds read low 0.074 | S. cerevisiae deletion strains, locus YNL298W, strain CLA4, active compounds read low 0.0625 | S. cerevisiae deletion strains, locus YNL307C, strain MCK1, active compounds read low 0.0674 | S. cerevisiae deletion strains, locus YNL322C, strain KRE1 (second series), active compounds read low 0.0696 | S. cerevisiae deletion strains, locus YNR049C, strain mso1, active compounds read low 0.0598 | S. cerevisiae deletion strains, locus YNR052C, strain pop2, active compounds read low 0.0619 | S. cerevisiae deletion strains, locus YOL147C, strain pex11, active compounds read low 0.0583 | S. cerevisiae deletion strains, locus YOR001W, strain rrp6, active compounds read low 0.0748 | S. cerevisiae deletion strains, locus YOR061W, strain CKA2, active compounds read low 0.049 | S. cerevisiae deletion strains, locus YOR069W, strain VPS5, active compounds read low 0.0493 | S. cerevisiae deletion strains, locus YOR070C, strain gyp1, active compounds read low 0.064 | S. cerevisiae deletion strains, locus YOR080W, strain dia2, active compounds read low 0.0707 | S. cerevisiae deletion strains, locus YOR083W, strain WHI5, active compounds read low 0.0734 | S. cerevisiae deletion strains, locus YOR106W, strain vam3, active compounds read low 0.0661 | S. cerevisiae deletion strains, locus YOR136W, strain idh2, active compounds read low 0.0716 | S. cerevisiae deletion strains, locus YOR144C, strain elg1, active compounds read low 0.0584 | S. cerevisiae deletion strains, locus YOR184W, strain ser1, active compounds read low 0.0698 | S. cerevisiae deletion strains, locus YOR231W, strain MKK1, active compounds read low 0.116 | S. cerevisiae deletion strains, locus YOR265W, strain rbl2, active compounds read low 0.064 | S. cerevisiae deletion strains, locus YOR270C, strain vph1, active compounds read low 0.0915 | S. cerevisiae deletion strains, locus YOR290C, strain snf2, active compounds read low 0.0656 | S. cerevisiae deletion strains, locus YOR316C, strain cot1, active compounds read low 0.0596 | S. cerevisiae deletion strains, locus YPL051W, strain arl3, active compounds read low 0.0708 | S. cerevisiae deletion strains, locus YPL055C, strain LGE1, active compounds read low 0.0796 | S. cerevisiae deletion strains, locus YPL078C, strain atp4, active compounds read low 0.07 | S. cerevisiae deletion strains, locus YPL106C, strain sse1, active compounds read low 0.109 | S. cerevisiae deletion strains, locus YPL240C, strain hsp82, active compounds read low 0.0591 | S. cerevisiae deletion strains, locus YPL256C, strain CLN2, active compounds read low 0.114 | S. cerevisiae deletion strains, locus YPR119W, strain clb2, active compounds read low 0.0639 | S. cerevisiae deletion strains, locus YPR141C, strain kar3, active compounds read low 0.0689 | S. cerevisiae deletion strains, locus YPR163C, strain tif3, active compounds read low 0.0727 | S. cerevisiae deletion strains, locus YPR167C, strain met16, active compounds read low 0.0637 | S. cerevisiae deletion strains, strain wtn01, active compounds read low 0.0638 | S. cerevisiae strains, strain wild type, active compounds read low 0.0514
